The record followed here is PubChem BioAssay (NCI).

Compounds without any hit were thinned out: in the full panel of roughly 83,000, 20% have a hit.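 The test compound was applied at a single concentration to cells in 96-well plates for 48 hours, and percent growth was recorded.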 Values without a mark were called inactive. Activity calls are given as the source filed them.

In the assay the test system is A549/ATCC NSCLC. The assay can be described thus: NCI-60 one-dose screen, 48 h (100 = growth as untreated, 0 = no growth, -100 = all killed). Conditions: 10 µM unless noted. Here is the method: Growth inhibition of the A549/ATCC human Non-Small Cell Lung tumor cell line is measured as a screen for anti-cancer activity. Cells are grown in 96 well plates and exposed to the test compound for 48 hours. Compounds are tested at a single concentration, which is 10^-5 M for most compounds. The reported endpoint is percent growth (GI% or GIPRCNT), where numbers from 0 - 100% represent growth inhibition, and numbers from -100% - 0 represent cell death. For example, a value of 40 represents 60% growth inhibition. A value of 0 means no net growth occurred over the course of the experiment. A value of -40 indicates 40% of cells at the beginning of the experiment died by the end of the experiment. A value of -100 means all cells are dead at the end of the experiment.
NCI-60 Human Tumor Cell Lines Screen was performed using the standard one-dose NCI protocol, which is described in more detail at https://dtp.cancer.gov/discovery_development/nci-60/default.htm.
Compounds with GIPRCNT values below 10 were considered active. Activity score was based on GIPRCNT using the following formula: […]
Score is 0 for GIPRCNT values of 100 or above, 50 for GIPRCNT values of 0, and 100 for GIPRCNT values of -100.
For the molecule `COc1ccccc1CNc1c2ccccc2nc2ccccc12`, the growth is 34.2%.
Turning to `CS(=O)(=O)Nc1cc(-c2ccc3ncnc(Nc4ccc5c(cnn5Cc5ccc(F)cc5)c4)c3c2)cnc1Cl`, the growth is 78.7%.
For the molecule `CCn1cc(C(=O)O)c(=O)c2cc(F)c(N3CCN(CC(=O)Nc4ccc(S(=O)(=O)Nc5nccc(C)n5)cc4)C(C)C3)c(F)c21` (stereo not given), the growth is 111%.
Turning to `CCCC/C=C/[C@@H]1C[C@H]1CCO`, the growth was 96.7%.
With `C=C(C)[C@@H]1CC[C@]2(C(=O)N3CCOCC3)CC[C@]3(C)[C@H](CC[C@@H]4[C@@]5(C)C/C(=C/c6ccncc6)C(=O)C(C)(C)[C@@H]5CC[C@]43C)[C@@H]12`, the growth is 42.4%.
In the case of `Cc1cc(C(=O)Nc2ncc(Cc3cccc(C(F)(F)F)c3)s2)c2ccccc2n1`, the growth is 24.7%.
Regarding `CC(=O)O[C@H]1CC2CCC3C(CC[C@@]4(C)C3C[C@H]([N+]3(C)CCCCC3)[C@@H]4OC(C)=O)[C@@]2(C)C[C@@H]1N1CCCCC1` (stereo not given in full), the growth was 101%.
For `Cn1c(I)c(C#CCO[Si](C)(C)C(C)(C)C)c(=O)[nH]c1=O`, the growth was 107%.
Regarding `CCCNC(=O)Nc1ccc2cc3ccc(NC(=O)NCCC)cc3nc2c1`, the growth was 95.9%.
For the molecule `Cc1[nH]c(=O)[nH]c(=O)c1Br`, the growth was 98.2%.
Consider `O=C(Nc1nc2ccc(C(=O)N3CCN(/C=C/c4ccccc4)CC3)cc2s1)c1ccc(NCCc2ccccc2)c([N+](=O)[O-])c1`, for which the growth was 55.2%.
Turning to `Cn1cc(-c2nonc2-c2cn(C)c3ccccc23)c2ccccc21`, the growth was 21.8%.
For the molecule `Cn1ccc(=O)c(C(=O)Nc2nsc3ccc([N+](=O)[O-])cc23)c1`, the growth is 74.9%.
Next, `Cc1ccc(C(=O)c2ccc(CC(=O)N/N=C/c3ccccc3O)n2C)cc1`: 86.1%.
For the molecule `Cn1cc(-c2csc(-c3c[nH]c4ccccc34)n2)c2cnccc21`, the growth is 18%.
On to `O=C1Nc2ccc(C(=O)O)cc2/C1=N/c1nnc(Sc2ccccc2)s1`, for which the growth was 99.9%.
As to `COc1cc(NS(=O)(=O)c2ccc(-c3cnc(C4CC4)o3)cc2)ccc1F`, the growth was 34.4%.
`Cc1ccc(C[P+](c2ccccc2)(c2ccccc2)c2ccccc2)cc1`: the growth was 26.9%.
For `O=C(CN1C(=O)NC2NC(=O)NC21)N/N=C/c1ccccc1[N+](=O)[O-]` (stereo not given), the growth is 110%.
With `COc1ccc(C(=O)/C=C/c2c(C(F)(F)F)nc3ccccn23)cc1OC`, the growth is 43.1%.
Turning to `O=C(c1nn(-c2ccccc2)c2c1CC(NCc1ccc(F)cc1)CC2)N1CCCCC1` (stereo not given), the growth was 103%.
With `N#CC1=C(c2ccccc2)Nc2c(c(-c3ccc(Cl)cc3)nn2-c2ccccc2)C12C(=O)Nc1ccc(Cl)cc12` (stereo not given), the growth is 54.7%.
As to `COCCOc1cc2ncnc(N3CCN(c4ncc(S(=O)(=O)N5CCCCC5)cn4)CC3)c2cc1OCCOC`, the growth is 102%.
Take `Cc1cc(C(=O)O)c(C)n1-c1cccc(C(=O)O)c1`: the growth is 71.4%.
Turning to `N#C/C(=C\c1c(-c2ccccc2)[nH]c2ccccc12)C(N)=O`, the growth was 89.5%.
For the molecule `COC(=O)c1nc(-c2ccccc2)oc1S(=O)(=O)Cc1ccccc1`, the growth was 96.5%.
Consider `O=C(Nc1cccc2ccccc12)NC1CC1`, for which the growth is 103%.
On to `CCC1=C[C@@H]2C[C@]3(C(=O)OC)c4[nH]c5ccccc5c4CC[N@+](CC(=O)Nc4cc5c(cc4OC)N(C)[C@H]4[C@@](O)(C(=O)OC)[C@H](OC(C)=O)[C@]6(CC)C=CCN7CC[C@]54[C@@H]76)(C2)[C@H]13`, for which the growth was 100%.
For `CCOC(=O)c1c(NC(=O)c2cccc(C(F)(F)F)c2)sc2c(CN(C)C)c(O)ccc12`, the growth is 60.8%.
For the molecule `CCN(CC)Cc1cc(C=C2C(=O)NC(=S)NC2=O)cc(OC)c1O`, the growth is 109%.
As for `Nc1[nH]n2cc(-c3ccccc3)nc2c1N=Nc1ccc(S(N)(=O)=O)cc1`, the figure is 32.8%; as for `CN1CCN(c2cc(Nc3cc(C4CC4)[nH]n3)nc(Nc3ccc(CC(=O)NCc4cccc(F)c4)cc3)n2)CC1`, 24.3%; as for `COc1ccc(NC2=C(I)C(=O)c3ncccc3C2=O)cc1`, 0.0675% (active).
In the case of `CSc1nc2ncc([N+](=O)[O-])c(=O)n2[nH]1`, the growth was 101%.
Consider `COc1ccc(C(C)=O)cc1S(=O)(=O)Nc1c(N)nc(SC)[nH]c1=O`, for which the growth is 99.7%.
Next, `Cc1cc(C)c2c(c1)N(C)c1ncnc(-n3cnc4cc(C)ccc43)c1CC2C` (stereo not given): 26.2%.
Turning to `CC(=O)O[C@@H]1C[C@]2(C(C)C)O[C@@]1(C)[C@@H]1CCC(C)=C1[C@@H]2OC(=O)/C=C/c1ccccc1`, the growth was 82.3%.
With `Cc1ccc2c(n1)C(=O)C(Br)=C(C1CCCC1)C2=O`, the growth is 94.4%.
As for `Cc1csc(Nc2nc(-c3ccccn3)nc(C(Cl)(Cl)Cl)n2)n1`, the figure is 79.4%; as for `N#Cc1nc(-c2ccc(F)cc2)oc1S(=O)(=O)N1CCOCC1`, 107%.
